From PubChem
In the library only some 9.6% were active in any assay of this set; here they are far more common.
USP17 inh = inhibitors of human USP17 deubiquitinase | Ubiquitin carboxyl-terminal hydrolase 17-like protein 5 (Homo sapiens), A8MUK1 | purified USP17, Ub-rhodamine cleavage fluorescence, 3 h | inhibition, % at 50 µM | 6.5% of 47,000 active | AID 1645855, 2021
Target sequence (A8MUK1 whole entry, looked up): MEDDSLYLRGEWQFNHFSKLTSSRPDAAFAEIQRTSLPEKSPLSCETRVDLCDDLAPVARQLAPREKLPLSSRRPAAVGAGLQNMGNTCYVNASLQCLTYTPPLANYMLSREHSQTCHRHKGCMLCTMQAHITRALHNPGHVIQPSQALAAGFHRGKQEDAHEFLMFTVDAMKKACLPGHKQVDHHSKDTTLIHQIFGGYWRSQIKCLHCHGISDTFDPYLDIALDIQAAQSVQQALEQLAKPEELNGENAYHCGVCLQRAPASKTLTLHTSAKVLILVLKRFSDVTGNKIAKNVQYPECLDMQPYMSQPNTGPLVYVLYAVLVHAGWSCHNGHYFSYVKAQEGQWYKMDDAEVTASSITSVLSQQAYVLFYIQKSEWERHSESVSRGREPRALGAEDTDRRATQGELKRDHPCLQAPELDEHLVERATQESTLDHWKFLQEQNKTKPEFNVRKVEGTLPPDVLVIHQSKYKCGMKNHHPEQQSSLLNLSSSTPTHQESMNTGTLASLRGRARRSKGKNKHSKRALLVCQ
USP30 block = inhibitors of human USP30 deubiquitinase; purified USP30, Ub-rhodamine cleavage fluorescence; inhibition, % at 25 µM; 5.3% of 47,000 active
Active calls of the source: *; nt = not tested or not shown. Cut-off read from the data, not from the text of the source: active = inhibition above about 30%; inactive = the rest.

SMILES	USP17 inh	USP30 block
CC(NC(=O)Cc1ccccc1)c1nc(-c2cccnc2)n[nH]1 (stereo not drawn)	0	-5
O=C(Nc1ccc(-c2nccs2)cc1)c1ccccc1Cl	-22	-10
Cc1sc(NC(=O)C2CCCC2)nc1-c1ccc2c(c1)CCN2C(=O)C1CCCCC1	11	22
O=c1c(NCCN2CCCC2)nc2ccncc2n1Cc1ccccc1	66*	nt
COC(=O)c1ccc(NC(=O)c2ccc(COc3cc(Cl)ccc3Cl)cc2)cc1	47*	14
O=C(NCc1nc(-c2ccc3c(c2)[nH]c(=O)n3C2CCCC2)no1)c1ccccc1	58*	-55
CCn1c(=O)[nH]c2c(C(=O)N3CCC(Cc4ccccc4)CC3)snc2c1=O	6	23
c1cncc(-c2noc(C3CC34CCN(c3nc5ccccc5o3)CC4)n2)c1 (stereo not drawn)	nt	-4
CC(NC(=O)COc1ccc2oc3ccccc3c2c1)c1ccccc1 (stereo not drawn)	42*	22
O=C(CN1C=NC2=NS(=O)(=O)c3ccccc3N21)Nc1cc(F)ccc1F	76*	18
CC/C=C\C/C=C\C/C=C\CCCCCCCC(=O)O	88*	53*
CCOC(=O)C1CCN(C(c2cccc(OC)c2)c2c(NC(C)=O)sc3c2CCCC3)CC1 (stereo not drawn)	9	15
O=C(Cn1c(=O)c2sccc2n(CC(=O)OCc2ccccc2)c1=O)NCc1ccccc1Cl	16	12
Cc1nc(C)c(C(=O)Nc2nc3ccccc3[nH]2)s1	3	nt
O=C(/C=C/c1ccc2c(c1)OCO2)NCc1ccc2c(c1)OCO2	25	32*
Cc1cc2n(n1)[C@@H](C(F)(F)F)C[C@@H](C1CCN(C(=O)C(C)C)CC1)N2	-24	-7
CCOc1ccc(C(=O)COc2ccc3cc(Br)ccc3c2)cc1	-4	-25
Cc1ccccc1NS(=O)(=O)c1ccc2c(c1)C(=O)N(C)c1ncccc1O2	7	4
N#Cc1ccccc1OCC(=O)N1CCC(c2nc3ccccc3o2)CC1	32*	16
COc1ccc(-c2ncc(NC(=O)C3CC3)cn2)cc1	0	12
O=C(Cn1cnc2ccccc21)Nc1ccc(C(=O)O)cc1	-7	0
O=C1CCSc2ccc(Cl)cc2N1Cc1cccc(F)c1	18	34*
CCc1ccc(NC(=O)CSc2[nH]c(=O)c(C(=O)O)cc2C#N)cc1	42*	20
O=C(NCCc1ccc(O)cc1)c1ccc2nc(-n3cccc3)sc2c1	-152	-146
Cc1cccc(NC(=O)CSc2nc3nc(C)ccc3o2)c1	-3	16
SMILES	USP17 inh	USP30 block
Cc1nn(C)cc1CCC(=O)N1CCC[C@@H]2NC(=O)c3ccccc3OCCCCC[C@@H]21	0	-1
COc1cccc(NC(=O)CCNc2cc(C)nc3nc(-c4cccnc4)nn23)c1	-15	-53
O=C1CC(c2ccccc2)Cc2nc(NCc3ccco3)ncc21 (stereo not drawn)	-26	-24
O=C(Nc1ccccc1)N1CCCC1c1nc(-c2cccc(Cl)c2)no1 (stereo not drawn)	8	25
COc1ccc(OCC(=O)Nc2cc(C)c(O)c(-c3nc4ccccc4o3)c2)cc1	-3	15
COc1ccc(-c2nn(-c3ccccc3)cc2/C=C(/C#N)c2ccccc2)cc1OC	-7	-26
Cc1c(C)c2ccc(OCC(=O)NCc3ccccn3)c(C)c2oc1=O	40*	46*
O=c1ccc(-c2noc(CCC3CCCC3)n2)c[nH]1	-8	-1
O=C(Nc1nc2c(s1)CN(C(=O)c1cc(-c3ccco3)on1)CC2)C1CCCO1 (stereo not drawn)	33*	-136
Cc1c(N2CCN(C(=O)CC3CCCCC3)CC2)c(=O)n(C)c(=O)n1C	2	13
Cc1cc2c3c([nH]c2cc1S(=O)(=O)N(C)C1CCCCC1)CCCC3=O	49*	-23
COc1ccccc1CN1CCC([C@@H]2C[C@H](C(F)(F)F)n3ncnc3N2)CC1	11	31*
CCc1nc(SCC(=O)Nc2cccc3ccccc23)c2c3c(sc2n1)COC(C)(C)C3	16	1
Cc1ccc(CN2C[C@H]3N(c4ncccn4)CCC[C@@]3(C(=O)N(C)C)C2)cc1	-10	-26
CN1CCN(c2ccc3nnc(CCC(=O)N4CCCC4)n3n2)CC1	15	17
COC(=O)c1ccc(O)c(O)c1	-39	17
COc1cccc(CNC(=O)C(C)n2cccc2C(=O)c2ccccc2)c1 (stereo not drawn)	-3	-21
Cc1nn(-c2ccc(F)cc2)c2c1C(C(=O)c1ccc3c(c1)OCO3)CC(=O)N2 (stereo not drawn)	5	11
COc1ccc(CNc2ncc(C(=O)NCc3ccccc3)c(C)n2)cc1	-8	-100
CC(=O)c1ccc(NC(=O)c2ccc(N3CCCCS3(=O)=O)cc2Cl)cc1	52*	4
Cc1cccc(COc2ccc(C3CC(=O)Nc4nc(C)[nH]c(=O)c43)cc2)c1 (stereo not drawn)	29	25
CCN(CC(=O)Nc1ccc2c(c1)OCCO2)S(=O)(=O)c1ccc(Cl)cc1C(F)(F)F	14	17
O=C(NCCc1nc(-c2ccccc2)no1)c1ccccc1Cl	-2	-25
COc1cccc(CNC(=O)c2ccc(CSc3nc4ccncc4n3Cc3ccccc3F)cc2)c1	36*	54*
O=C(COC(=O)C1CCCN1C1=NS(=O)(=O)c2ccccc21)Nc1ccc(F)cc1 (stereo not drawn)	7	-2
SMILES	USP17 inh	USP30 block
Cc1ccc(CCNC(=O)CCC2=NS(=O)(=O)c3ccccc3N2)cc1	0	8
CCc1nnc2c3cnn(-c4cccc(Cl)c4)c3ncn12	22	0
COCCCn1c(C(=O)Nc2ccc(OC)cc2)cc2c(=O)n3ccccc3nc21	1	-8
COc1ccc(CCNC(=O)[C@@H](NC(=O)N2CCn3c2nc2ccccc23)C(C)C)cc1OC	-7	0
O=C(NCc1ccc(F)cc1)c1cccc(Nc2nc3ccccc3n3cnnc23)c1	72*	80*
CC(C)C(NC(=O)c1ccccc1Cl)C(=O)OCC(=O)NCc1ccc2c(c1)OCO2 (stereo not drawn)	-5	0
c1cncc(-c2nc(Nc3ccc4c(c3)OCCO4)c3ccccc3n2)c1	42*	53*
COc1ccc(C(=O)O)cc1S(=O)(=O)N1CCCc2ccccc21	42*	5
COc1ccc(-c2nnc(N3CCC(C(=O)NC4CCCC4)CC3)o2)cc1	75*	80*
O=C(Cn1c(=O)n(CC2CCCO2)c(=O)c2ccccc21)Nc1c(Cl)cccc1Cl (stereo not drawn)	-12	-3
CC(C)(C)C(=O)N1CCCC(Cc2nccnc2-c2cncc(C(=O)O)c2)C1 (stereo not drawn)	17	7
CCc1c(OC)cc2c(c1O)C(=O)CCC2O (stereo not drawn)	-19	-1
